Laboratory results as given in PubChem BioAssay (NCATS).
Inconclusive results are not listed. Unmarked numbers belong to inactive results. Active and inactive are the calls of the source. Calls follow the shape of the dose curve; as a rule, active = well fitted curve in the direction sought with a large enough effect; inconclusive = small, poorly fitted or top-dose-only effect, or another doubt; inactive = no such curve, though single readings can be large; an effect the other way counts as inactive or inconclusive. Where a SMILES comes first, the peptide text is derived from it. Bridges are numbered along the chain shown (N, C = ends). [ ]: non-standard residue; d: D form. The star is where a group is joined. X1 = CC[C@@H](C)[C@@H](N)C1=N[C@H](C(=O)*)CS1; d(aIle) = CC[C@H](C)[C@@H](N)C(=O)O; dOrn = NCCC[C@@H](N)C(=O)O; X2 = CC[C@H](C)CCCCC(=O)*; Dab = NCC[C@H](N)C(=O)O

Test: qHTS assay to identify small molecule inhibitors of chordoma cells - UCH-2 (AID 1259356)
Details: UCH-2 chordoma viability, CellTiter-Glo ATP luminescence, 48 h; series mostly up to 46.1 µM; activity change, negative = inhibition: at the top concentration
% is scaled to controls: 0 for no effect and ±100 for the full control effect.

Compound | activity change, negative = inhibition
CC(C)(C)CC(C)(C)c1ccc(OCCO)cc1 | 3.07%
CC(C)C1=CC2=CC[C@@H]3[C@](C)(CCC[C@@]3(C)C(=O)O)[C@H]2CC1 | 9.56%
O=C(Nc1ccc(O)cc1)c1ccccc1O | 2%
COc1ccc2c(c1)OC(C)(C)C(c1ccccc1)C2c1ccc(OCCN2CCCC2)cc1 (centres undefined) | 2.93%
CO[C@@H]1[C@H](OC(=O)/C=C/C=C/C=C/C=C/C(=O)O)CC[C@]2(CO2)[C@H]1[C@@]1(C)O[C@@H]1CC=C(C)C | -3.07%
CC(C)[C@@H]1CC[C@@H](C)C[C@H]1O | 9.9%
CCCC(CCC)C(=O)OC1C[C@H]2CC[C@@H](C1)[N+]2(C)C (some centres undefined) | 1.61%
CN[C@@H]1[C@H](O[C@H]2[C@H](O[C@H]3[C@H](O)[C@@H](O)[C@H](N=C(N)N)[C@@H](O)[C@@H]3N=C(N)N)O[C@@H](C)[C@]2(O)CO)O[C@@H](CO)[C@H](O)[C@H]1O | 3.12%
COC(=O)CCC[N+](C)(C)C | -1.09%
Cc1ccc(C(C)(C)c2ccc(C)cc2)cc1 | 6.87%
CCOC(=S)SSC(=S)OCC | 1.3%
CN[C@@H]1[C@H](O[C@H]2[C@H](O[C@H]3[C@H](O)[C@@H](O)[C@H](N=C(N)N)[C@@H](O)[C@@H]3N=C(N)N)O[C@@H](C)[C@]2(O)C=O)O[C@@H](CO)[C@H](O)[C@H]1O | 16.5%
C=C1[C@H](CO)[C@@H](O)C[C@@H]1n1cnc2c(=O)[nH]c(N)nc21 | -4.73%
Cc1ncc(C[n+]2csc(CCOP(=O)(O)O)c2C)c(N)n1 | -6.16%
CC(CN1c2ccccc2Sc2cccnc21)N(C)C (centres undefined) | -24.7%
c1ccc(-n2cnnn2)cc1 | -1.26%
O=[n+]1ccn([O-])c2ccccc21 | -28.1%
F[Si-2](F)(F)(F)(F)F | 5.56%
C[C@H](CCCC(C)(C)O)[C@H]1CC[C@H]2[C@@H]3CC=C4C[C@@H](O)CC[C@]4(C)[C@H]3CC[C@]12C | 6.05%

Compound | activity change, negative = inhibition
CCN(CC)CCOC(=O)c1cccnc1 | -15.7%
C[C@H](NCCc1ccc(O)cc1)[C@H](O)c1ccc(O)cc1 | 1.89%
O=C1C2CC3CC1CC(O)(C3)C2 | 3.76%
CC(C)[C@@H](N)C(=O)O | -0.955%
CCOC(C)OCC | -0.408%
CC[C@H](C)CCCCC(=O)N[C@@H](CCN)C(=O)N[C@H](C(=O)N[C@@H](CCN)C(=O)N[C@H]1CCNC(=O)[C@@H]([C@H](C)O)NC(=O)[C@H](CCN)NC(=O)[C@H](CCN)NC(=O)[C@H](CC(C)C)NC(=O)[C@@H](CC(C)C)NC(=O)[C@H](CCN)NC1=O)[C@@H](C)O (X2-[Dab]T[Dab][Dab][Dab][dL]L[Dab][Dab][dT]; lactam 4-C) | 8.52% [at 20.6 µM]
CC(C)CN(C[C@@H](OP(=O)(O)O)[C@H](Cc1ccccc1)NC(=O)O[C@H]1CCOC1)S(=O)(=O)c1ccc(N)cc1 | 12.9%
CO[C@H]1O[C@@H]2O[C@@]3(C)CC[C@H]4[C@H](C)CC[C@@H]([C@H]1C)[C@@]24OO3 | -0.797%
CCN(CC)CCCC(C)Nc1cc(/C=C/c2ccccc2Cl)nc2cc(Cl)ccc12 (centres undefined) | 0.742%
CC[C@@H](C)[C@@H](N)C1=N[C@H](C(=O)N[C@@H](CC(C)C)C(=O)N[C@@H](CCC(=O)O)C(=O)N[C@@H](C(=O)N[C@@H]2CCCCNC(=O)[C@@H](CC(N)=O)NC(=O)[C@@H](CC(=O)O)NC(=O)[C@@H](Cc3cnc[nH]3)NC(=O)[C@@H](Cc3ccccc3)NC(=O)[C@@H]([C@H](C)CC)NC(=O)[C@@H](CCCN)NC2=O)[C@@H](C)CC)CS1 (X1-LE[d(aIle)][dK][dOrn][dI][dF][dH][dD][dN]; lactam 4-C) | -1.64% [at 20.6 µM]
CCSc1ccc2c(c1)N(CCCN1CCN(C)CC1)c1ccccc1S2 | -2.08% [at 20.6 µM]
O=P(O)(O)OC[C@H]1O[C@](O)(COP(=O)(O)O)[C@@H](O)[C@@H]1O | -7.05%
CC1=C(/C=C/C(C)=C/C=C/C(C)=C/C=C/C=C(C)/C=C/C=C(C)/C=C/C2=C(C)C[C@@H](O)CC2(C)C)C(C)(C)C[C@H](O)C1 | -17%
CC1(C)[C@H]2CC[C@]1(C)[C@H](O)C2 | -2.18%
CC(=O)O[C@@H]1CC2CCC1(C)C2(C)C (some centres undefined) | 7.34%
CNCC(O)c1ccc(OC(=O)C(C)(C)C)c(OC(=O)C(C)(C)C)c1 (centres undefined) | -22.4% [at 20.6 µM]
O=C(O)CC/C=C\CC[C@@H]1[C@@H](N2CCCCC2)[C@@H](O)C[C@@H]1OCc1ccc(-c2ccccc2)cc1 | -17%
C[C@]12CCC(=O)C[C@@H]1CC[C@@H]1[C@@H]2CC[C@]2(C)C=CC[C@@H]12 | 16.2%
H-RKDVY-OH | -10.7%

Test: P-glycoprotein substrates identified in KB-8-5-11 adenocarcinoma cell line, qHTS therapeutic library screen (AID 1346987); also: nearly all actives have a fitted effect of over 65% in size; also: potency is read from the fitted curve at half-maximal effect
Details: KB-8-5-11 (P-gp overexpressing) viability, CellTiter-Glo, 72 h; series mostly up to 44.5 µM; activity change, negative = cytotoxicity: at the top concentration
Method in brief: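 Compounds are pinned in dose-response onto KB-8-5-11 cells (500 cells/well, colchicine-free medium) and left 72 h at 37 degree C. CellTiter-Glo luminescence then yields AC50 values.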

Compound | Potency | activity change, negative = cytotoxicity | outcome
CC(C)(C)CC(C)(C)c1ccc(OCCO)cc1 | 13 µM (active) |  | 
CC(C)C1=CC2=CC[C@@H]3[C@](C)(CCC[C@@]3(C)C(=O)O)[C@H]2CC1 |  | -14.2% | 
O=C(Nc1ccc(O)cc1)c1ccccc1O |  | -17.8% | 
COc1ccc2c(c1)OC(C)(C)C(c1ccccc1)C2c1ccc(OCCN2CCCC2)cc1 (centres undefined) | 20.6 µM (active) |  | 
CO[C@@H]1[C@H](OC(=O)/C=C/C=C/C=C/C=C/C(=O)O)CC[C@]2(CO2)[C@H]1[C@@]1(C)O[C@@H]1CC=C(C)C |  | -19.2% | 
CC(C)[C@@H]1CC[C@@H](C)C[C@H]1O |  | 10.9% | 
COC(=O)CCC[N+](C)(C)C |  | 13.3% | 
Cc1ccc(C(C)(C)c2ccc(C)cc2)cc1 |  | -2.66% | 
CN[C@@H]1[C@H](O[C@H]2[C@H](O[C@H]3[C@H](O)[C@@H](O)[C@H](N=C(N)N)[C@@H](O)[C@@H]3N=C(N)N)O[C@@H](C)[C@]2(O)C=O)O[C@@H](CO)[C@H](O)[C@H]1O |  |  | inactive [setting not given]
O=[n+]1ccn([O-])c2ccccc21 |  | 5.61% | 
F[Si-2](F)(F)(F)(F)F |  | -13.9% | 
CCN(CC)CCOC(=O)c1cccnc1 |  | 4.62% | 
O=C1C2CC3CC1CC(O)(C3)C2 |  | -7.82% | 
CCOC(C)OCC |  | 4.31% | 
CO[C@H]1O[C@@H]2O[C@@]3(C)CC[C@H]4[C@H](C)CC[C@@H]([C@H]1C)[C@@]24OO3 |  | -27.5% | 
CC[C@@H](C)[C@@H](N)C1=N[C@H](C(=O)N[C@@H](CC(C)C)C(=O)N[C@@H](CCC(=O)O)C(=O)N[C@@H](C(=O)N[C@@H]2CCCCNC(=O)[C@@H](CC(N)=O)NC(=O)[C@@H](CC(=O)O)NC(=O)[C@@H](Cc3cnc[nH]3)NC(=O)[C@@H](Cc3ccccc3)NC(=O)[C@@H]([C@H](C)CC)NC(=O)[C@@H](CCCN)NC2=O)[C@@H](C)CC)CS1 (X1-LE[d(aIle)][dK][dOrn][dI][dF][dH][dD][dN]; lactam 4-C) | inactive |  | 
CC(=O)O[C@@H]1CC2CCC1(C)C2(C)C (some centres undefined) |  | 9.1% | 
CNCC(O)c1ccc(OC(=O)C(C)(C)C)c(OC(=O)C(C)(C)C)c1 (centres undefined) |  | -10.9% [at 17.3 µM] | 
O=C(O)CC/C=C\CC[C@@H]1[C@@H](N2CCCCC2)[C@@H](O)C[C@@H]1OCc1ccc(-c2ccccc2)cc1 |  | -14.3% | 
C[C@]12CCC(=O)C[C@@H]1CC[C@@H]1[C@@H]2CC[C@]2(C)C=CC[C@@H]12 |  | -7.33% | 
H-RKDVY-OH |  | 6.08% | 
